Consider seven compounds from ChEMBL document CHEMBL2218924, “A broad activity screen in support of a chemogenomic map for kinase signalling research and drug discovery” (Biochem J, 2013).

The structures appear in SMILES notation.

The target of experiment [1] is Serine/threonine-protein kinase PLK3 (Homo sapiens) (UniProt Q9H4B4). As to conditions: at 1 µM; call rule not given here.
For experiment [2] the target is unchanged. As to conditions: at 10 µM.
Experiment [3] deals with T1, cAMP-dependent protein kinase catalytic subunit PRKX (Homo sapiens) (UniProt P51817).
T1 sequence (whole entry): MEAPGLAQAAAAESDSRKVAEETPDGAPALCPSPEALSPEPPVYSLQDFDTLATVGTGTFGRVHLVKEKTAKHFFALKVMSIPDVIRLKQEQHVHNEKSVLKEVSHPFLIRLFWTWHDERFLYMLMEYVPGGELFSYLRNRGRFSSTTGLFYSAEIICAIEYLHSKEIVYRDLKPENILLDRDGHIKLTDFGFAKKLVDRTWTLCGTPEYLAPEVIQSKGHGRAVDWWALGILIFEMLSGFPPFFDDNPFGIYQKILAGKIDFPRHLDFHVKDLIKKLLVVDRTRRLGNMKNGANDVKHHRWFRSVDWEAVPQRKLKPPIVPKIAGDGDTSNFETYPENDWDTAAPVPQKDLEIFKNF
As to conditions: at 1 µM.

Experiment [4] has as its target T1, cAMP-dependent protein kinase catalytic subunit PRKX (Homo sapiens). As to conditions: at 10 µM.
In experiment [5] the target is Protein-tyrosine kinase 2-beta (Homo sapiens) (UniProt Q14289). As to conditions: at 1 µM.
For experiment [6] the target is unchanged. As to conditions: at 10 µM.
Experiment [7] deals with Receptor-interacting serine/threonine-protein kinase 2 (Homo sapiens) (UniProt O43353). As to conditions: at 1 µM.
For experiment [8] the target is unchanged. As to conditions: at 10 µM.
The target in experiment [9] is Rho-associated protein kinase 1 (Homo sapiens) (UniProt Q13464). As to conditions: at 1 µM.
For experiment [10] the target is unchanged. As to conditions: at 10 µM.
The target in experiment [11] is Rho-associated protein kinase 2 (Homo sapiens) (UniProt O75116). As to conditions: at 1 µM.
For experiment [12] the target is unchanged. As to conditions: at 10 µM.
Experiment [13] addresses Proto-oncogene tyrosine-protein kinase receptor Ret (Homo sapiens) (UniProt P07949). As to conditions: at 1 µM.
For experiment [14] the target is unchanged. As to conditions: at 10 µM.
The target of experiment [15] is Macrophage-stimulating protein receptor (Homo sapiens) (UniProt Q04912). As to conditions: at 1 µM.
The target is the same in experiment [16]. As to conditions: at 10 µM.
Experiment [17] has as its target Proto-oncogene tyrosine-protein kinase ROS (Homo sapiens) (UniProt P08922). As to conditions: at 1 µM.
For experiment [18] the target is unchanged. As to conditions: at 10 µM.
The target in experiment [19] is T2, Tyrosine-protein kinase receptor TYRO3 (Homo sapiens) (UniProt Q06418).
T2 sequence (whole entry): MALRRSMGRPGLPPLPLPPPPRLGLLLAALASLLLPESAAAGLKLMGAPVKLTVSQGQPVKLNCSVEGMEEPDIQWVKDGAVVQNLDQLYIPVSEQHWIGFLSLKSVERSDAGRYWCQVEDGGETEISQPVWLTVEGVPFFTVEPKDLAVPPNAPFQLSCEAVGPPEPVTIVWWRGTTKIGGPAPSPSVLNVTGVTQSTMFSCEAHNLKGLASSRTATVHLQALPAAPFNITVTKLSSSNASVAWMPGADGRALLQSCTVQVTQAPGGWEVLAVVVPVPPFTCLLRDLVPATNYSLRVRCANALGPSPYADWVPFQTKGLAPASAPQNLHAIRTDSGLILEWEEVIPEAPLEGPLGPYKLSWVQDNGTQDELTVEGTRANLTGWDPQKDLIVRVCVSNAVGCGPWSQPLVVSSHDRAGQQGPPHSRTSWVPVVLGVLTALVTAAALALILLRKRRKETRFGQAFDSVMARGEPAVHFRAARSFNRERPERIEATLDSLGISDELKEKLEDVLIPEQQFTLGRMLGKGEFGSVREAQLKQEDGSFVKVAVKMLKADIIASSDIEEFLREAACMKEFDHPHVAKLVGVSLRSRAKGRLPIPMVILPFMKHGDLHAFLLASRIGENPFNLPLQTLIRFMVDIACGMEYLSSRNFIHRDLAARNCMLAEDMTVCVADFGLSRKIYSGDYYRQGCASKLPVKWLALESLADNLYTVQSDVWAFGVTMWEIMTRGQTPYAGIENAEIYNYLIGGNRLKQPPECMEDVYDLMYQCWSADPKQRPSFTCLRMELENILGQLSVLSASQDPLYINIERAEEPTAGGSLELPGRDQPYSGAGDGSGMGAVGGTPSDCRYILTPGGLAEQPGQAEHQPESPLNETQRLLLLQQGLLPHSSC
As to conditions: at 1 µM.

In experiment [20] the target is T2, Tyrosine-protein kinase receptor TYRO3 (Homo sapiens). As to conditions: at 10 µM.

Chain of Proto-oncogene tyrosine-protein kinase receptor Ret (Homo sapiens) (P07949 whole entry): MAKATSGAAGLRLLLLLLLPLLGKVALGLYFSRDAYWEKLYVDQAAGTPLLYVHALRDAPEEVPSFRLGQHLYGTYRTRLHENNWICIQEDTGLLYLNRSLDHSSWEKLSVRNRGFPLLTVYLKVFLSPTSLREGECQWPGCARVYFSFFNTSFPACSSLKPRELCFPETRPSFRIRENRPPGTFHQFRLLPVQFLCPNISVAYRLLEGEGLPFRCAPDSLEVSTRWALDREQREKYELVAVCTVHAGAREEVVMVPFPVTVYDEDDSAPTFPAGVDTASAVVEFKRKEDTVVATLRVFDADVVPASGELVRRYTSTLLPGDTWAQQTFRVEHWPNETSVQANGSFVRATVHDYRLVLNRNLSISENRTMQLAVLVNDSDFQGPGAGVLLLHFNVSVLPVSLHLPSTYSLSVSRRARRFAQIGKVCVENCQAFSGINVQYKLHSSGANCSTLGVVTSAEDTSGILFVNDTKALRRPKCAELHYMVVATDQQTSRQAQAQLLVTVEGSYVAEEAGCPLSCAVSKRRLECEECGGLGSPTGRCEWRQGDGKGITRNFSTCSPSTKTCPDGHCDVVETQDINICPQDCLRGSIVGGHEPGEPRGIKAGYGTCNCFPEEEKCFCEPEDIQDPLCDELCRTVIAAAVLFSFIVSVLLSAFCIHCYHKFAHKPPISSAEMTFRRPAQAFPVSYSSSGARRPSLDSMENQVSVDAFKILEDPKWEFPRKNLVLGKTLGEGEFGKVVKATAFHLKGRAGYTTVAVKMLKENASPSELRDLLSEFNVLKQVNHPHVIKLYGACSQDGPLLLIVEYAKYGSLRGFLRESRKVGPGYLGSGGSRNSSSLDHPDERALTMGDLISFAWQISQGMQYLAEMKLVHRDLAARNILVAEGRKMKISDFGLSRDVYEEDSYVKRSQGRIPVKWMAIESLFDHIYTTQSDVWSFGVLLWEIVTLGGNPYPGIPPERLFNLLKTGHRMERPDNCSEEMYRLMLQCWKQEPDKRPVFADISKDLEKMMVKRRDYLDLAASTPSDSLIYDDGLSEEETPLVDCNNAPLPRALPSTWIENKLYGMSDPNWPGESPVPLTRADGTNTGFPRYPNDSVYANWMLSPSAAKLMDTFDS
Chain of Serine/threonine-protein kinase PLK3 (Homo sapiens) (Q9H4B4 whole entry, looked up): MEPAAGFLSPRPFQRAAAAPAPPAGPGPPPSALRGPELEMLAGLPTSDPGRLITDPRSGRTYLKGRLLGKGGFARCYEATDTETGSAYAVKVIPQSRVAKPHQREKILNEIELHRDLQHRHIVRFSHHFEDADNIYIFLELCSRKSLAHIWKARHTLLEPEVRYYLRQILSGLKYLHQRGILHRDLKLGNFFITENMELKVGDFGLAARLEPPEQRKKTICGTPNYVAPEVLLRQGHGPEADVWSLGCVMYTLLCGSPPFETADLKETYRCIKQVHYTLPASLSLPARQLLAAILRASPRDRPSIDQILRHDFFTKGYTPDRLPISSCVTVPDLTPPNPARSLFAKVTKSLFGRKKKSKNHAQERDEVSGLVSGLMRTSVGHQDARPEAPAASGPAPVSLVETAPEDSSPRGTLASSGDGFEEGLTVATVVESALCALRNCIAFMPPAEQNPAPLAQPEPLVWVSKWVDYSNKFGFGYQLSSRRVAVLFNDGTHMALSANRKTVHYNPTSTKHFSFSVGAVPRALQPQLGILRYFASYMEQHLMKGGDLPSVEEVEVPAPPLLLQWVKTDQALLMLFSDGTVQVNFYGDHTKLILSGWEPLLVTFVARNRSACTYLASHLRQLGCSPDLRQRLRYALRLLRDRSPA
Chain of Rho-associated protein kinase 1 (Homo sapiens) (Q13464 2-1354 limits assumed): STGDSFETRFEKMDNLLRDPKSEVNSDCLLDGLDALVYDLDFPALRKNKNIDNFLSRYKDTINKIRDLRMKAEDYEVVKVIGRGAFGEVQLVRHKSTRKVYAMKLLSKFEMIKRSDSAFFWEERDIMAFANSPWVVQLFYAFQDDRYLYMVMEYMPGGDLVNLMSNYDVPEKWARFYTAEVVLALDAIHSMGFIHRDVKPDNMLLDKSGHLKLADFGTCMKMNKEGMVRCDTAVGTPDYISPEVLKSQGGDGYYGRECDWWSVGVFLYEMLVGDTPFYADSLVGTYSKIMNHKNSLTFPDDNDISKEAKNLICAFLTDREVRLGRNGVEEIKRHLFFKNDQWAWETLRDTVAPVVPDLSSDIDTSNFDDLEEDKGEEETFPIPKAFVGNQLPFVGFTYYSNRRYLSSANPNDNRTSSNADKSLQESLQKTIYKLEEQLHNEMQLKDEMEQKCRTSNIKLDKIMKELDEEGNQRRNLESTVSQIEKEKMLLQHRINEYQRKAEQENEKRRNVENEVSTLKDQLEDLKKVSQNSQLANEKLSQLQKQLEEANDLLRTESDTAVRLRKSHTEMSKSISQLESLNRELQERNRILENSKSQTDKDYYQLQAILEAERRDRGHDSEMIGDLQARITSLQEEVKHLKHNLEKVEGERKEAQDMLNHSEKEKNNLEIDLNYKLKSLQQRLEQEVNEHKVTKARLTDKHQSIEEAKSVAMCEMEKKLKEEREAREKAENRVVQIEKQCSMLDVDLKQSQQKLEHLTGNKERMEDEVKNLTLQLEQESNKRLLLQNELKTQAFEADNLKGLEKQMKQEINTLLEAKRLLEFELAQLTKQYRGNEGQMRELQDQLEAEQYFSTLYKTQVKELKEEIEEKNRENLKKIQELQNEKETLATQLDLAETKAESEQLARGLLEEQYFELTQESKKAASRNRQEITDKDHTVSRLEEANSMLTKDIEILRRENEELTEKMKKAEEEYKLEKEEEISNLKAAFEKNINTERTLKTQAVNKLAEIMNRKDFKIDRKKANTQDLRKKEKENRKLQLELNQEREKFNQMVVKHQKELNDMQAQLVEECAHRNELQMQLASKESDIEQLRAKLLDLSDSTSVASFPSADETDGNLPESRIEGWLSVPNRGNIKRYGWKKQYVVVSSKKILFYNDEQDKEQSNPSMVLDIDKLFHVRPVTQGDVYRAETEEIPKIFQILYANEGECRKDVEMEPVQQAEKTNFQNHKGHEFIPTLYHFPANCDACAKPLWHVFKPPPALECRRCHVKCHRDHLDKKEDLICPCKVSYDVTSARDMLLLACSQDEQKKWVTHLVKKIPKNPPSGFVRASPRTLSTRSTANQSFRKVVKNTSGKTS
Chain of Macrophage-stimulating protein receptor (Homo sapiens) (Q04912 25-304 limits assumed): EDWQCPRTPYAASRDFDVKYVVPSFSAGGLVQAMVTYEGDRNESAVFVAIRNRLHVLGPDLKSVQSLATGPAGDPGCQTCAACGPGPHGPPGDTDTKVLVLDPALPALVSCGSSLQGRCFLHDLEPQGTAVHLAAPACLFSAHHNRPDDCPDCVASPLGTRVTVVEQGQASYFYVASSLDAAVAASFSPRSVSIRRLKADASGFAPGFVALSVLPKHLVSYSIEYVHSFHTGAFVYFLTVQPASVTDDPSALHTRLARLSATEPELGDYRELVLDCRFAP
Chain of Macrophage-stimulating protein receptor (Homo sapiens) (Q04912 310-1400 limits assumed): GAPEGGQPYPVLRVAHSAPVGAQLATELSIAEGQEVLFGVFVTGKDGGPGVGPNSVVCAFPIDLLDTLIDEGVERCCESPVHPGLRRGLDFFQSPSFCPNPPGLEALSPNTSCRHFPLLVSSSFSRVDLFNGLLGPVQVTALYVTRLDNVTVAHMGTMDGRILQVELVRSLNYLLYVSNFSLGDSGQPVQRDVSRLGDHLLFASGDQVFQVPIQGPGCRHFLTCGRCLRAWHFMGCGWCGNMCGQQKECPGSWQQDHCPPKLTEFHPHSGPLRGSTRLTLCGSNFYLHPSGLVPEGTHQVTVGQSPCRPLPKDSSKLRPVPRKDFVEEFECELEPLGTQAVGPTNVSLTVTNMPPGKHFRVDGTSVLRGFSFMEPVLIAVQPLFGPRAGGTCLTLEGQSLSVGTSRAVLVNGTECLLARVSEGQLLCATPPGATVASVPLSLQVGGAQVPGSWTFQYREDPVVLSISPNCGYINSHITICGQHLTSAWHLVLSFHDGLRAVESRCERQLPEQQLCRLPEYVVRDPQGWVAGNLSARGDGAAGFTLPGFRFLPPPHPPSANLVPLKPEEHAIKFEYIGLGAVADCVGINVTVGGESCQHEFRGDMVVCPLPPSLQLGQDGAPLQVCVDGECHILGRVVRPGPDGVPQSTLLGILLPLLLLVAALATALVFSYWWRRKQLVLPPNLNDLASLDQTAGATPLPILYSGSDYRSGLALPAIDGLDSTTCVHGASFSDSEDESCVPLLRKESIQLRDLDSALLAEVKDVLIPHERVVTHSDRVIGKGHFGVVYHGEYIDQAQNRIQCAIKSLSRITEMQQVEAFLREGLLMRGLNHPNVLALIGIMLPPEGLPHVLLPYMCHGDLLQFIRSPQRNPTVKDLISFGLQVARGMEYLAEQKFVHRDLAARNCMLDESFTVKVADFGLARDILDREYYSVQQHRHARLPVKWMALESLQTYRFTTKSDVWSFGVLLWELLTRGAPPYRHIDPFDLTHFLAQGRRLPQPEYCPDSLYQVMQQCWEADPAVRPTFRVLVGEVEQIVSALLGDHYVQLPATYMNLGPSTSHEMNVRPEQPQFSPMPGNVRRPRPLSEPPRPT
Chain of Receptor-interacting serine/threonine-protein kinase 2 (Homo sapiens) (O43353 whole entry): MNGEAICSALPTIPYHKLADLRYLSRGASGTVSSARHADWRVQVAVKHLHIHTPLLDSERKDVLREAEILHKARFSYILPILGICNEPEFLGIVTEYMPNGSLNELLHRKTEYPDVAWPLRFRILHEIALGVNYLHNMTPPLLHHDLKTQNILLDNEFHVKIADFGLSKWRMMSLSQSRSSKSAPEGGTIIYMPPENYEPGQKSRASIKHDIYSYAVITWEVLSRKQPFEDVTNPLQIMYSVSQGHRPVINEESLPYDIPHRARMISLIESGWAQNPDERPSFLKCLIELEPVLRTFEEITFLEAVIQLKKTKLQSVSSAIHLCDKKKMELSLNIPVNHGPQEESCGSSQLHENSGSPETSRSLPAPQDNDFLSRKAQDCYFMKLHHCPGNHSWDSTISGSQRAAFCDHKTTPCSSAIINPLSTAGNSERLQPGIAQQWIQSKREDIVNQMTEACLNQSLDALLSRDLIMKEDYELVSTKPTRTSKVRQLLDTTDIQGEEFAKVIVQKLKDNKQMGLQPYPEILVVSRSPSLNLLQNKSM

As for `CC[n+]1c(/C=C/N(C)c2ccccc2)n(-c2ccccc2)c2ccc(-c3nc4ccccc4s3)cc21`, the residual activity in [1] is 99% (inactive); in experiment [2] it was 103%; in experiment [3], 108%; in experiment [4], 63%; in [5], 139%; in experiment [6] it was 83%. Besides, the residual activity in experiment [7] stood at 93%; in experiment [8] it was 88%; in experiment [9] it was 110%; in [10] it was 102%; in experiment [11], 103%; in experiment [12], 93%. The residual activity was 96% in experiment [13]; 100% in experiment [14]; 97% in experiment [15]; 57% in experiment [16]; 105% in [17]; 102% in experiment [18]. Further, the residual activity in experiment [19] came out at 99%; in experiment [20], 72%.

With `Cc1cncc2cccc(S(=O)(=O)N3CCCN(C(=O)CN)C[C@H]3C)c12`, the residual activity was 98% (inactive) in experiment [1]; 92% in experiment [2]; 57% in experiment [3]; 13% in experiment [4]; 122% in [5]; 55% in [6]. In addition, the residual activity in [7] was 95%; in experiment [8], 76%; in experiment [9], 34%; in [10] it was 14%; in experiment [11], 1%; in experiment [12], -1%. Further, the residual activity in experiment [13] was found to be 91%; in [14] it was 90%; in experiment [15], 89%; in experiment [16], 70%; in [17], 90%; in experiment [18], 82%. The residual activity turned out to be 83% in [19] and 95% in [20].

As for `COc1ccc(OC)c2c(=S)c3ccccc3[nH]c12`, the residual activity in [1] is 99% (inactive); in experiment [2], 95%; in [3], 83%; in experiment [4] it was 83%; in [5], 79%; in experiment [6] it was 105%. Also, the residual activity is 85% in experiment [7]; 80% in experiment [8]; 122% in experiment [9]; 102% in experiment [10]; 86% in [11]; 95% in [12]. Also, the residual activity in [13] worked out at 110%; in experiment [14], 96%; in experiment [15], 69%; in experiment [16], 82%; in experiment [17] it was 99%; in [18], 92%. For the same compound, the residual activity in experiment [19] was determined as 108%; in [20] it was 93%.

Turning to `CC(=O)O/N=C1\C(=C2\C(=O)Nc3cc(Br)ccc32)Nc2ccccc21`, the residual activity in experiment [1] was 92% (inactive); in [2], 99%; in experiment [3], 77%; in [4] it was 93%; in experiment [5], 79%; in experiment [6] it was 32%. The residual activity was 92% in experiment [7]; 84% in experiment [8]; 123% in experiment [9]; 119% in [10]; 98% in [11]; 95% in experiment [12]. Also, the residual activity in [13] was 6%; in experiment [14], -1%; in [15], 85%; in experiment [16] it was 89%; in experiment [17], 100%; in [18], 90%. The figures for the residual activity in experiment [19] and in experiment [20] were 100% and 98%, respectively.

On to `CN(C)CCCn1cc(C2=C(c3c[nH]c4ccccc34)C(=O)NC2=O)c2ccccc21`, for which the residual activity in experiment [1] is 101% (inactive); in experiment [2] it was 104%; in experiment [3] it was 103%; in experiment [4] it was 38%; in experiment [5], 115%; in experiment [6], 42%. Also, the residual activity in experiment [7] was 90%; in [8] it was 77%; in [9], 83%; in experiment [10], 89%; in experiment [11] it was 119%; in experiment [12], 88%. In addition, the residual activity in experiment [14] came to 64%; in experiment [15] it was 102%; in [16], 87%; in experiment [17], 108%; in [20], 76%.

Take `N#Cc1cnc2cnc(NCc3cccnc3)cc2c1Nc1ccc(F)c(Cl)c1`: the residual activity in experiment [2] came to 96%; in experiment [3] it was 95%; in experiment [4], 87%; in experiment [5], 66%; in [6] it was 45%; in [7], 100%. Further, the residual activity turned out to be 96% in experiment [8]; 37% in experiment [9]; 19% in experiment [10]; 2% in experiment [11]; 3% in [12]; 88% in experiment [13]. Besides, the residual activity in [14] is 62%; in experiment [15], 100%; in experiment [16], 88%; in experiment [17] it was 67%; in experiment [18], 52%.

As for `N#CCCc1ccc2c(c1)-c1[nH]c3ccc([N+](=O)[O-])cc3c1CC(=O)N2`, the residual activity in [1] is 100% (inactive); in experiment [2] it was 82%; in experiment [3], 72%; in [4] it was 25%; in [5] it was 19%; in [6], 9%. The residual activity in experiment [7] worked out at 18%; in experiment [8] it was 10%; in [9] it was 52%; in experiment [10], 24%; in experiment [11] it was 8%; in experiment [12] it was 7%. The residual activity in experiment [13] was 80%; in experiment [14] it was 49%; in experiment [19], 75%; in experiment [20], 59%.
